Test results reported in PubChem BioAssay (Tox21).
Results filed as inconclusive are left out. A call without a number means that no potency is given here. Unmarked numbers belong to inactive results. Activity calls are given as the source filed them. Unless noted, calls come from the whole dose curve; as a rule, active = well fitted curve in the direction sought with a large enough effect in the repeat runs; inconclusive = weak or mixed curves; inactive = no such curve, though single readings can be large; an effect the other way counts as inactive or inconclusive.

How the values were obtained:
[1] = molecular target: Retinoic acid receptor RXR-alpha (Homo sapiens) (UniProt P19793); experiment: qHTS assay to identify small molecule agonists of the RXR signaling pathway (AID 1159527; calls by dose curve; note: nearly all actives have a fitted effect of over 35% in size); settings: HEK293T RXRa-UAS-bla, beta-lactamase ratio, 16 h; series mostly up to 76.8 µM
Retinoic acid receptor RXR-alpha (Homo sapiens), sequence (P19793 whole entry, looked up): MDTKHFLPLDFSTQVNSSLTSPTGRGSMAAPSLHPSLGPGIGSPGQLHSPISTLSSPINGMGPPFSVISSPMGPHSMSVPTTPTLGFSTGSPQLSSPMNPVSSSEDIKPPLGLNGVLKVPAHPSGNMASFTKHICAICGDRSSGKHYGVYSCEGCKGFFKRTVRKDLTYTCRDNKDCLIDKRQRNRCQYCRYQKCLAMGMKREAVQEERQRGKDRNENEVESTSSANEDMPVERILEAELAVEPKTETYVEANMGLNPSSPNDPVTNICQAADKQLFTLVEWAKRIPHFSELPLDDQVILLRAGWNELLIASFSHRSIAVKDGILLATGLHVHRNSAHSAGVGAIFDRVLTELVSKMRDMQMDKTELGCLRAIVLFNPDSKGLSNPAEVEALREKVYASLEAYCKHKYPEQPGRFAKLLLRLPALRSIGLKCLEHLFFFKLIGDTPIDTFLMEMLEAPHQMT
Summary of the method: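 Agonist mode; 9-cis retinoic acid positive control. HEK 293T UAS-bla reporter cells, 2% charcoal-stripped FBS, 16 hr compound exposure at 37 C/5% CO2. LiveBLAzer B/G FRET substrate 2 hr RT; ex 405, em 460/530 nm.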

[2] = qHTS assay to identify small molecule agonists of the RXR signaling pathway - cell viability counter screen (AID 1159529); settings: RXR-alpha-bla HEK293T viability, CellTiter-Glo, 16 h; series mostly up to 76.8 µM; note: nearly all actives have a fitted effect of over 50% in size
Summary of the method: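 Luminescence from CellTiter-Glo (30 min, RT) measured viability in the same wells as the beta-lactamase reporter readout. Cells: GeneBLAzer RXR-alpha HEK 293T, 2% charcoal-stripped FBS. Compound exposure 16 hr, 37 C.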

[3] = qHTS assay to identify small molecule antagonists of the retinoid acid receptor (RAR) signaling pathway - cell viability counter screen (AID 1159551); settings: C3RL4 cells viability, ATP luminescence (CellTiter-Glo), 6 h; series mostly up to 92.4 µM; note: nearly all actives have a fitted effect of over 35% in size
Summary of the method: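 Seed C3RL4 cells; next day add compound, then retinol to 1 uM final; incubate 6 h at 37 C; add CellTiter-Glo; read luminescence after 30 min at RT.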

[4] = qHTS assay to identify small molecule antagonists of the retinoic acid receptor (RAR) signaling pathway (AID 1159552; note: nearly all actives have a fitted effect of over 50% in size); settings: C3RL4 RARE luciferase reporter, retinol-stimulated, 6 h; series mostly up to 92.4 µM
Summary of the method: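 Luminescence from a RARE luciferase reporter in C3RL4 cells served as read-out. Cells received compounds together with 1 uM final retinol and incubated 6 hr at 37 C before detection reagent was added for 30 min at room temperature.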

[5] = qHTS assay to identify small molecule agonists of the retinoic acid receptor (RAR) signaling pathway (AID 1159553); settings: C3RL4 RARE luciferase reporter, agonist, 6 h; series mostly up to 73.3 µM; note: potency is the fitted concentration of half-maximal effect
Summary of the method: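 Activation of retinol signaling was monitored via a RARE luciferase reporter in C3RL4 cells. After 6 hr compound treatment at 37 C, detection reagent was added for 30 min at room temperature before luminescence reading.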

| Compound | Potency [1] | outcome [2] | outcome [3] | outcome [4] | Potency [5] | activation [1] | activity change, negative = cytotoxicity [2] | activity change, negative = cytotoxicity [3] | activity, negative = inhibition [4] |
| --- | --- | --- | --- | --- | --- | --- | --- | --- | --- |
| O=C1c2ccccc2C(=O)c2cc(S(=O)(=O)O)ccc21 | inactive | inactive | inactive | inactive | inactive |  |  |  |  |
| Nc1cccc(O)c1 | inactive | inactive | inactive | inactive | inactive |  |  |  |  |
| O=C1c2ccccc2C(=O)C1c1ccccc1 | inactive | inactive | inactive | inactive | inactive |  |  |  |  |
| O=C(Nc1ccc(Cl)c(Cl)c1)C1CC1 | inactive | inactive | inactive | inactive | inactive |  |  |  |  |
| CCCCOC(=O)c1ccccc1 | inactive | inactive | inactive | inactive | inactive |  |  |  |  |
| CCOCCOC(=O)/C=C/c1ccc(OC)cc1 | inactive | inactive | inactive | inactive | 33.5 µM (active) |  |  |  |  |
| COc1ccc(S(=O)(=O)N2c3ccc(Cl)cc3[C@@](O)(c3ccccc3Cl)[C@H]2C(=O)N2CCC[C@@H]2C(N)=O)cc1OC | inactive | inactive | inactive |  | inactive |  |  |  |  |
| Cc1ccc2ccc(Cl)cc2n1 | inactive | inactive | inactive | inactive | inactive |  |  |  |  |
| N[C@@H](CCC(=O)N[C@@H](CS)C(=O)NCC(=O)O)C(=O)O |  |  |  |  | inactive | 2.72% [at 15.8 µM] | -1.04% [at 15.8 µM] | 0.178% [at 19 µM] | 29.9% [at 19 µM] |
| O=P(O)(O)OP(=O)(O)O | inactive | inactive | inactive | inactive | inactive |  |  |  |  |
| COc1cc(N)ccc1C | inactive | inactive | inactive | inactive | inactive |  |  |  |  |
| CC(=O)Nc1cccc(C)c1 | inactive | inactive | inactive | inactive | inactive |  |  |  |  |
